Inconclusive results are not listed. Calls of active or inactive are those of the source. How the source made its calls: active means hit-call score of the fitted dose curve at least 0.9, where 1 is the maximum; inconclusive means response in the unintended direction; inactive means score below 0.9.
molecular target: Estrogen receptor (Homo sapiens) + Estrogen receptor beta (Homo sapiens) (UniProt P03372+Q92731); assay: OT_ER_ERaERb_1440: Odyssey Thera (OT) 24-hour HEK293T Protein-Complementation Assay for Estrogen Receptor-alpha/-beta Homodimer (AID 2283356);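 further: heteromer of ER alpha and ER beta binding domains; hits raise reporter fluorescence and both agonists and antagonists give an increase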
Procedure, shortened: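 Heterodimerisation of ERα (aa 310-547) and ERβ (aa 263-489) ligand binding domains was tracked as fluorescence gain in stably transfected HEK293T cells following 24 h dosing, normalised to DMSO controls.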

Sequence of Estrogen receptor (Homo sapiens) + Estrogen receptor beta (Homo sapiens) (P03372 whole entry, looked up, the tested form may be a part): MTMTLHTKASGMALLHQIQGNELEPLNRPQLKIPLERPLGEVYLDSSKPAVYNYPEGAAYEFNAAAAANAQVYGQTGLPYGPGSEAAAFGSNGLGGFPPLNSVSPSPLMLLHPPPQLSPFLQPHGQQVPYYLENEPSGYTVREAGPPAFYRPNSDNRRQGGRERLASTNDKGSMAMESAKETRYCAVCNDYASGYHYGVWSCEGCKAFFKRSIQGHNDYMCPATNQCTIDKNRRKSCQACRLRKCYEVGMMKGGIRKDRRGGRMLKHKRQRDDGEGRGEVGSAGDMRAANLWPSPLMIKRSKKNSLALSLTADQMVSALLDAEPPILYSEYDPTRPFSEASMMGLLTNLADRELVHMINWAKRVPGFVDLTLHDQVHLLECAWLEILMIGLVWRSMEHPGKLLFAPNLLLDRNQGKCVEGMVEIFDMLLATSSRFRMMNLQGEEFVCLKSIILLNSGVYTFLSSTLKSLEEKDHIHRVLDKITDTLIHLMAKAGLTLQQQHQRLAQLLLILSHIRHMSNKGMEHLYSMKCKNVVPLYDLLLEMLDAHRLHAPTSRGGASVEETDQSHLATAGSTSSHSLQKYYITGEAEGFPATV
Sequence of Estrogen receptor (Homo sapiens) + Estrogen receptor beta (Homo sapiens) (Q92731 whole entry, looked up, the tested form may be a part): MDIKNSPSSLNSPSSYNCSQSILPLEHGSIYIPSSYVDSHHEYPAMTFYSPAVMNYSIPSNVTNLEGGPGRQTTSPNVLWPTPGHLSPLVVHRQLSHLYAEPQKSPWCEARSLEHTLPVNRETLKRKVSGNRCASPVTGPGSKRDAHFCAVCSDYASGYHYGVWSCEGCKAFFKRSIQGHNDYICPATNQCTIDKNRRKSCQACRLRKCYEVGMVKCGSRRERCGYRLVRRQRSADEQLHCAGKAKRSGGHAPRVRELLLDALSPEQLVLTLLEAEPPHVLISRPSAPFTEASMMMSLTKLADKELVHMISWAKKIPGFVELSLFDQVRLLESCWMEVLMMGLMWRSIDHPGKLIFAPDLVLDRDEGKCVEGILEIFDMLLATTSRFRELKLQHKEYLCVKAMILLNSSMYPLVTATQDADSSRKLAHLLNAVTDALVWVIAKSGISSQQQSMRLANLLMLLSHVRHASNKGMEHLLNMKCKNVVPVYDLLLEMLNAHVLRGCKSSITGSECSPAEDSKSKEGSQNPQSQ

| SMILES | outcome | AC50 |
| --- | --- | --- |
| O=C(O)C1CCC(C(=O)O)CC1 (stereo not drawn) | inactive | – |
| CCCCCCCCCCCCc1ccc(O)cc1 | – | 1.14 µM (active) |
| CCCCCCCCCCCCCCCCCCOS(=O)(=O)O | – | 23.7 µM (active) |
| COc1ccc(-c2coc3cc(O)cc(O)c3c2=O)cc1 | – | 5.37 µM (active) |
| CC(C)c1ccc(O)c(C(C)C)c1 | inactive | – |
| c1ccc(Nc2cccc3ccccc23)cc1 | – | 47.1 µM (active) |
| N#Cc1ccc(C(c2ccc(C#N)cc2)n2cncn2)cc1 | inactive | – |
| CCCCCCOC(=O)CCCCC(=O)OCCCCCC | inactive | – |
| CC(C)c1cc(C(C)C)cc(C(C)C)c1 | inactive | – |
| CCCCCCCOC(=O)c1ccc(O)cc1 | – | 12.2 µM (active) |
| CCCCCCCCC(CO)CCCCCC (stereo not drawn) | inactive | – |
| C[Si](C)(C)N[Si](C)(C)C | inactive | – |
| CC(=O)OCc1ccccc1 | inactive | – |
| C=CCOC(=O)c1ccc(C(=O)OCC=C)c(C(=O)OCC=C)c1 | inactive | – |
| CN(C)c1ccc2nc3ccc(=[N+](C)C)cc-3sc2c1 | – | 12 µM (active) |
| CO[Si](C)(C)OC | inactive | – |
| Oc1ccccc1Cc1ccccc1O | – | 53.4 µM (active) |
| CC(C)(C)C1CCC(=O)CC1 | inactive | – |
| O=C(Nc1ccccc1)c1cc(Cl)ccc1O | – | 31 µM (active) |
| CCOC(=O)C1=NOC(c2ccccc2)(c2ccccc2)C1 | inactive | – |

molecular target: Estrogen receptor beta (Homo sapiens) (UniProt Q92731); assay: OT_ER_ERbERb_0480: Odyssey Thera (OT) 8-hour HEK293T Protein-Complementation Assay for Estrogen Receptor-beta/-beta Homodimer (AID 2283357);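 further: active means signal gain over DMSO baseline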
Procedure, shortened: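 ER-beta LBD homodimer PCA stably expressed in HEK293T; 8 h compound exposure, then formaldehyde fixation and Draq5 staining. Gain in nuclear/cytoplasmic fluorescence intensity versus DMSO vehicle, read on laser scanning cytometer.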

Sequence of Estrogen receptor beta (Homo sapiens) (Q92731 whole entry, looked up, the tested form may be a part): as the sequence (Q92731 whole entry, looked up, the tested form may be a part) above

| SMILES | outcome | AC50 |
| --- | --- | --- |
| O=C(O)C1CCC(C(=O)O)CC1 (stereo not drawn) | inactive | – |
| CCCCCCCCCCCCc1ccc(O)cc1 | – | 0.853 µM (active) |
| CCCCCCCCCCCCCCCCCCOS(=O)(=O)O | inactive | – |
| COc1ccc(-c2coc3cc(O)cc(O)c3c2=O)cc1 | – | 2.05 µM (active) |
| CC(C)c1ccc(O)c(C(C)C)c1 | inactive | – |
| c1ccc(Nc2cccc3ccccc23)cc1 | – | 29.1 µM (active) |
| N#Cc1ccc(C(c2ccc(C#N)cc2)n2cncn2)cc1 | inactive | – |
| CCCCCCOC(=O)CCCCC(=O)OCCCCCC | inactive | – |
| CC(C)c1cc(C(C)C)cc(C(C)C)c1 | inactive | – |
| CCCCCCCOC(=O)c1ccc(O)cc1 | – | 2.68 µM (active) |
| CCCCCCCCC(CO)CCCCCC (stereo not drawn) | inactive | – |
| C[Si](C)(C)N[Si](C)(C)C | inactive | – |
| CC(=O)OCc1ccccc1 | inactive | – |
| C=CCOC(=O)c1ccc(C(=O)OCC=C)c(C(=O)OCC=C)c1 | inactive | – |
| CN(C)c1ccc2nc3ccc(=[N+](C)C)cc-3sc2c1 | – | 70.8 µM (active) |
| CO[Si](C)(C)OC | inactive | – |
| Oc1ccccc1Cc1ccccc1O | – | 31.6 µM (active) |
| CC(C)(C)C1CCC(=O)CC1 | inactive | – |
| O=C(Nc1ccccc1)c1cc(Cl)ccc1O | inactive | – |
| CCOC(=O)C1=NOC(c2ccccc2)(c2ccccc2)C1 | inactive | – |

molecular target: human Peroxisome Proliferator-activated Receptor alpha (PPARa), PPARA (gene 5465) (UniProt Q07869); assay: NVS_NR_hPPARa: NovaScreen (NVS) Nuclear Receptor Binding Assay for human Peroxisome Proliferator-activated Receptor alpha (PPARa) (AID 2283359);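 further: activity means loss of TR-FRET signal versus DMSO baseline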
Procedure, shortened: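 Loss of TR-FRET binding signal relative to DMSO was measured 1 h after chemical addition to extracted receptor protein. Chemicals were first tested in duplicate at 25 uM, and actives were followed up in concentration series.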

Sequence of human Peroxisome Proliferator-activated Receptor alpha (PPARa), PPARA (gene 5465) (Q07869 whole entry, looked up): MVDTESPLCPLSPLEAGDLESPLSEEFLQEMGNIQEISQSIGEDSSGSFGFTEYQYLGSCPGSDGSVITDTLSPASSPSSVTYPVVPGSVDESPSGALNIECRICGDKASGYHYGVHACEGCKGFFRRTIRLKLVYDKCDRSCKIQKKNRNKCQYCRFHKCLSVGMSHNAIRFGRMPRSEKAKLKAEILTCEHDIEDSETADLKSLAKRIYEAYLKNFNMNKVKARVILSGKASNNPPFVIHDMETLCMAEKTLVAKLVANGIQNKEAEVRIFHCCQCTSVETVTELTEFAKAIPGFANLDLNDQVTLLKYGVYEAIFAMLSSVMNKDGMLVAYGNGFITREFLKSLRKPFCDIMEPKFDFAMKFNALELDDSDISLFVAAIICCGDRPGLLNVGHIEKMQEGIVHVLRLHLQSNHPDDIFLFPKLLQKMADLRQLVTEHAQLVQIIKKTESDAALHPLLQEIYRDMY

| SMILES | AC50 | outcome |
| --- | --- | --- |
| CCCCCC[C@@H](O)C/C=C\CCCCCCCC(=O)OCC(O)CO (stereo partly drawn) | 15.5 µM (active) | – |
| CCCCCCCOC(=O)c1ccc(O)cc1 | – | inactive |
| CCCCNS(=O)(=O)c1ccc(C)cc1 | – | inactive |
